What was measured:
[1] = biological target: Protein kinase C gamma type (Homo sapiens) (UniProt P05129); details: at 1 µM;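 further: each value is an averaged percent inhibition of the enzyme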
[2] = biological target: T1, Protein kinase C iota type (Homo sapiens) (UniProt P41743); details: at 0.1 µM
T1 sequence (whole entry): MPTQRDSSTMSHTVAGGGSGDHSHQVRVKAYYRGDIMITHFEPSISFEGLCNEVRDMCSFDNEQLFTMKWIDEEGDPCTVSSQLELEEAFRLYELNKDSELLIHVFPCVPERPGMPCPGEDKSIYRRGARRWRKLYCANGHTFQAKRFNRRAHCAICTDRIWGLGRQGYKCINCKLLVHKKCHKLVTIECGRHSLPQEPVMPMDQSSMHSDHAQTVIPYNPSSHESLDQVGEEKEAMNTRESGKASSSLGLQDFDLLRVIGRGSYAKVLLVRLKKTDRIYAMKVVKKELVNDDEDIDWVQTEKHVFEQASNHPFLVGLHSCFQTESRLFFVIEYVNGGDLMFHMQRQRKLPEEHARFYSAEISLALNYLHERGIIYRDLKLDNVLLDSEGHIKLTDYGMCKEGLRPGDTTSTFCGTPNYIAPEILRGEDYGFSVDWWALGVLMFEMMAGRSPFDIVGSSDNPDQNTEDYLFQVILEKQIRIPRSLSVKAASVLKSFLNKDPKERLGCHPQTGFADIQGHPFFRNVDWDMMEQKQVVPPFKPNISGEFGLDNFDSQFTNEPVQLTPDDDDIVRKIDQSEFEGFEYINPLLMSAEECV

[3] = biological target: T1, Protein kinase C iota type (Homo sapiens); details: at 1 µM
[4] = biological target: Protein kinase C theta type (Homo sapiens) (UniProt Q04759); details: at 0.1 µM
Sequence of Protein kinase C theta type (Homo sapiens) (Q04759 whole entry, looked up): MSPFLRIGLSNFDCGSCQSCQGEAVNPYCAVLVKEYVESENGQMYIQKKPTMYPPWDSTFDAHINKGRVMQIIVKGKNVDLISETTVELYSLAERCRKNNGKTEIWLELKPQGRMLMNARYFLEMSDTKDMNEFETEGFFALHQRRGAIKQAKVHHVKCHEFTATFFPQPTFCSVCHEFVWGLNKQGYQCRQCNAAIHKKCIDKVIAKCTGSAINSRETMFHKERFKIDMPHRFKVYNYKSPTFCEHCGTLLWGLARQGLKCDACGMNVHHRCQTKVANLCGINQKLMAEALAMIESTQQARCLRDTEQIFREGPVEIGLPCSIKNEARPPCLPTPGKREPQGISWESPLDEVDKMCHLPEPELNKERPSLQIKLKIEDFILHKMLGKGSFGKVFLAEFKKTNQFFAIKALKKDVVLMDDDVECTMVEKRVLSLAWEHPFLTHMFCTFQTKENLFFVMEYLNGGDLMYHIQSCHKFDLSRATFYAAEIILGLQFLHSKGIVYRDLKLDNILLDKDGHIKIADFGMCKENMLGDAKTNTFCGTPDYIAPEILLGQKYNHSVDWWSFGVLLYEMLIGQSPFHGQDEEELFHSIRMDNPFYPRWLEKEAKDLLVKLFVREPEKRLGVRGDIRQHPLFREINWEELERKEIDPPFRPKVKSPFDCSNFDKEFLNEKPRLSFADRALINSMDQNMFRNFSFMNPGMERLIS

[5] = biological target: Protein kinase C theta type (Homo sapiens) (UniProt Q04759); details: at 1 µM
[6] = biological target: Protein kinase C beta type (Homo sapiens) (UniProt P05771); details: at 0.1 µM
Sequence of Protein kinase C beta type (Homo sapiens) (P05771 2-671 limits assumed): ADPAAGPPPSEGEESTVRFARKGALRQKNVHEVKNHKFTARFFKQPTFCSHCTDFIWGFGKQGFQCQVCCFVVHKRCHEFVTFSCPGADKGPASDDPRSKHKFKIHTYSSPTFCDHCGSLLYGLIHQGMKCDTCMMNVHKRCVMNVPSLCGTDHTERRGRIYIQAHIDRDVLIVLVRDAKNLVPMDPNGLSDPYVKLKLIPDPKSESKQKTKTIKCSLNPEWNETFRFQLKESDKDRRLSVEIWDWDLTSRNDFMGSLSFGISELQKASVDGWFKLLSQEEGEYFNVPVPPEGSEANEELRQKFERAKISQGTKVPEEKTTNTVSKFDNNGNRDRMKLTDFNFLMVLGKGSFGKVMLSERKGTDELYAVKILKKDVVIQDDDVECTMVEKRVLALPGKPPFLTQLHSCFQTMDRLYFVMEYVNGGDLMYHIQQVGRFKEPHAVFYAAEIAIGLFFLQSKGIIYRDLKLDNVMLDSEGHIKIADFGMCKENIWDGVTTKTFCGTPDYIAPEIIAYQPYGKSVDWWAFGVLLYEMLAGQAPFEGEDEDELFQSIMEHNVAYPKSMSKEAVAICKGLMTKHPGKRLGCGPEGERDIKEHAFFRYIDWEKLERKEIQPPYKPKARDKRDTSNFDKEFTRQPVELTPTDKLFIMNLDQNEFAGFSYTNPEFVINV

[7] = biological target: Protein kinase C beta type (Homo sapiens) (UniProt P05771); details: at 1 µM
[8] = biological target: T2, Serine/threonine-protein kinase D1 (Homo sapiens) (UniProt Q15139); details: at 0.1 µM
T2 sequence (whole entry): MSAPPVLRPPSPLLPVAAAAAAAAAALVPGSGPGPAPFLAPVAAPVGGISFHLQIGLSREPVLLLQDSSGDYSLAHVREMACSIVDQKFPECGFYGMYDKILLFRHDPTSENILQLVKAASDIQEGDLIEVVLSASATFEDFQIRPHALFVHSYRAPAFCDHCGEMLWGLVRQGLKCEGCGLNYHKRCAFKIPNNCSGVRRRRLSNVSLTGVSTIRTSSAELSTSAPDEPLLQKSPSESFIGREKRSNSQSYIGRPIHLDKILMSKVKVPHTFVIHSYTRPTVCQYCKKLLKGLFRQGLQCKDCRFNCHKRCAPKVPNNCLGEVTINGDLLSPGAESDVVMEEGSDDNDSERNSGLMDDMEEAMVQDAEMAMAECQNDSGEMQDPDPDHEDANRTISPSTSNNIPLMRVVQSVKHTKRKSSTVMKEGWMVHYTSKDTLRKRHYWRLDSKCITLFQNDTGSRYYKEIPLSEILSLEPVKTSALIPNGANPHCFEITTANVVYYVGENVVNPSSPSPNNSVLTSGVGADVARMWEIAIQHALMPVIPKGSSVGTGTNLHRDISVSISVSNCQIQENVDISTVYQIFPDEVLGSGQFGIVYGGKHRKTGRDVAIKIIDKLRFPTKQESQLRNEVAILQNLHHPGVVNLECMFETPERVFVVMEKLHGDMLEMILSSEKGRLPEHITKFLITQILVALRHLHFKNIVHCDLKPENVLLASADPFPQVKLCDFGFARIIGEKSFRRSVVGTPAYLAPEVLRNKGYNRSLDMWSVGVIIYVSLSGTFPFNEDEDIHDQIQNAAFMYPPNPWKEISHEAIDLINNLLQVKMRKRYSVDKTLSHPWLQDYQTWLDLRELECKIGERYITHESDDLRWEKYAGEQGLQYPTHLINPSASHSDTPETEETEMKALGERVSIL

[9] = biological target: T2, Serine/threonine-protein kinase D1 (Homo sapiens); details: at 1 µM
[10] = biological target: T3, Serine/threonine-protein kinase D2 (Homo sapiens) (UniProt Q9BZL6); details: at 0.1 µM
T3 sequence (whole entry): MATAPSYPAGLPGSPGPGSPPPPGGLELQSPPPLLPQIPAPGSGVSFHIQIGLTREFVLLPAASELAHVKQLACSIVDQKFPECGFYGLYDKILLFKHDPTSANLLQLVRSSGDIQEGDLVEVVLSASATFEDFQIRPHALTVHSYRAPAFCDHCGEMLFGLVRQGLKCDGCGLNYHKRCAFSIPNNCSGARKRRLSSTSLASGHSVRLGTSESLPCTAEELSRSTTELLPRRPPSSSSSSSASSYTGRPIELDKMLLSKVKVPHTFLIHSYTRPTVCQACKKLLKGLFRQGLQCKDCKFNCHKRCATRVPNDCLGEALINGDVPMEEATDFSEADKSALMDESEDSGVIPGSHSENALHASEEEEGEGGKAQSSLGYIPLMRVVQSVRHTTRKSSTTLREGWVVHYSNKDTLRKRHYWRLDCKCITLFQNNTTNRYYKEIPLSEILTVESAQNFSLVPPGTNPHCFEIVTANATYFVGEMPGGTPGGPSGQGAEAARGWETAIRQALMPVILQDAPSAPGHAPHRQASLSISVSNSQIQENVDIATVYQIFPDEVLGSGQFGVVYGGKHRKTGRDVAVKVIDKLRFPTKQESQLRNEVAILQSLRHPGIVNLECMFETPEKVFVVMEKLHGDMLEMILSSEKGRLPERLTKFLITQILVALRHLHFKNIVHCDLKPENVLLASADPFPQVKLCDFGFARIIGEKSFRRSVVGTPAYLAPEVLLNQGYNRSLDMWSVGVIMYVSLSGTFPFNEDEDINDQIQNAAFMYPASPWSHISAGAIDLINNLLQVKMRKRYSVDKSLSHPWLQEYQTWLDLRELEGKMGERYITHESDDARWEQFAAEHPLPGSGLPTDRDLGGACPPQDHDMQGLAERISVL

[11] = biological target: T3, Serine/threonine-protein kinase D2 (Homo sapiens); details: at 1 µM
[12] = biological target: T4, Serine/threonine-protein kinase D3 (Homo sapiens) (UniProt O94806); details: at 0.1 µM
T4 sequence (whole entry): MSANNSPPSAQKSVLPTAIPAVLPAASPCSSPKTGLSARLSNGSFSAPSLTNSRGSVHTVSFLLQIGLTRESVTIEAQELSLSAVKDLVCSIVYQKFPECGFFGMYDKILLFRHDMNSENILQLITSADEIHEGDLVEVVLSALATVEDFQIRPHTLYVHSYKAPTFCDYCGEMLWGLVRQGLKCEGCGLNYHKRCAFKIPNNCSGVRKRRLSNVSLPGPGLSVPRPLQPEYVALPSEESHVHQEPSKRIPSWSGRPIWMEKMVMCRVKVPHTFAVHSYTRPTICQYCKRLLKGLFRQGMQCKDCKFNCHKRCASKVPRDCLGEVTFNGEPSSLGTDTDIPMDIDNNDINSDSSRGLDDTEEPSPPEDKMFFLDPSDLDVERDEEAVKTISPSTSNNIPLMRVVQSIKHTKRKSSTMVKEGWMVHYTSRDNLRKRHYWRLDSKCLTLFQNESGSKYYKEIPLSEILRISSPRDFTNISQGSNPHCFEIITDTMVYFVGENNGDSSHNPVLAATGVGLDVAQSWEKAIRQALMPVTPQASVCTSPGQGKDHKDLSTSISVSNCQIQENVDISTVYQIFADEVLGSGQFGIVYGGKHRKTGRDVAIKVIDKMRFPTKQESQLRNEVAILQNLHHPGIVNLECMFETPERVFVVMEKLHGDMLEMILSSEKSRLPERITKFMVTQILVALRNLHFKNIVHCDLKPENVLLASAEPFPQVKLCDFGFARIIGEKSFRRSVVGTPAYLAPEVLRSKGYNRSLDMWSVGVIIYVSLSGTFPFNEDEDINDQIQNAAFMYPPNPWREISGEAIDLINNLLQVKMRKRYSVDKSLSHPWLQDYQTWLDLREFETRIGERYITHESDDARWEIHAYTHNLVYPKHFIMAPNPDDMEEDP

[13] = biological target: T4, Serine/threonine-protein kinase D3 (Homo sapiens); details: at 1 µM
[14] = biological target: T5, cGMP-dependent protein kinase 1 (Homo sapiens) (UniProt Q13976); details: at 0.1 µM
T5 sequence (whole entry): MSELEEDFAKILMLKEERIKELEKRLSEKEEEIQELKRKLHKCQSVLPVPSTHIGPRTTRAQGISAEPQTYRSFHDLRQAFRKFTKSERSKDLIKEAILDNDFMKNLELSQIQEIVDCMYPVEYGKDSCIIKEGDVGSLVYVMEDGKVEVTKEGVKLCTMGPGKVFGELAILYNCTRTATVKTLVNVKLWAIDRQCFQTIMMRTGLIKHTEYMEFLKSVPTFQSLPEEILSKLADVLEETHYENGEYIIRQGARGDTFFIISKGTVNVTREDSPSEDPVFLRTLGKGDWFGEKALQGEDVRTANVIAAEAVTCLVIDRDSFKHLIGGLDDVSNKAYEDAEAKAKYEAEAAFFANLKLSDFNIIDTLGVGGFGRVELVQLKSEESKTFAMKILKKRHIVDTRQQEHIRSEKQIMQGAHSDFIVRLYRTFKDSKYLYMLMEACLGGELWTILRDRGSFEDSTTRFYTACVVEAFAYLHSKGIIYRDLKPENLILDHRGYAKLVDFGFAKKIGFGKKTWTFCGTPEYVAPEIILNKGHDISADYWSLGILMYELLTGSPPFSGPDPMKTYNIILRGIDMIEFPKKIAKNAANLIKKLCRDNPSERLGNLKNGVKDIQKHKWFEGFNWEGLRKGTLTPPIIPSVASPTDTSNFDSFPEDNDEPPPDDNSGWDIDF

[15] = biological target: T5, cGMP-dependent protein kinase 1 (Homo sapiens); details: at 1 µM
[16] = biological target: T6, cGMP-dependent protein kinase 2 (Homo sapiens) (UniProt Q13237); details: at 0.1 µM
T6 sequence (whole entry): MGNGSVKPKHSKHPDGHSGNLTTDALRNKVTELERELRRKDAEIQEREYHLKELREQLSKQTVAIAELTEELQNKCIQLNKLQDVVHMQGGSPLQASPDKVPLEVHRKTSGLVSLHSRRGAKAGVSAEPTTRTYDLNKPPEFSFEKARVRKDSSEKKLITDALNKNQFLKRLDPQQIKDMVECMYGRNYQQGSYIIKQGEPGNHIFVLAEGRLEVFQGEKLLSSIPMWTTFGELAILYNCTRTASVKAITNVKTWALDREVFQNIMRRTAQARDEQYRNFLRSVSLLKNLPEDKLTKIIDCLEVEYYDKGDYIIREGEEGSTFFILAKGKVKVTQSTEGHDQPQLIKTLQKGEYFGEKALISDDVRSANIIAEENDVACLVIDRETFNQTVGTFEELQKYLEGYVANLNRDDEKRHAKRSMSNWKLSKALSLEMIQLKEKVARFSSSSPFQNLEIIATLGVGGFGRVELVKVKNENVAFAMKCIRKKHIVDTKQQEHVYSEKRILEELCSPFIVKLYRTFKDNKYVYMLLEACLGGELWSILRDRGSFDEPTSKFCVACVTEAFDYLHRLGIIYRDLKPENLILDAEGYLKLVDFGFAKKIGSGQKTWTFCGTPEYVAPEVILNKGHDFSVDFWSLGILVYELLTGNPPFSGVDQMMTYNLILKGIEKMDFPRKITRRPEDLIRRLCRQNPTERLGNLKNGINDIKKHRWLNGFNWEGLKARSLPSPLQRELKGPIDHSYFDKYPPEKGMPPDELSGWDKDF

[17] = biological target: T6, cGMP-dependent protein kinase 2 (Homo sapiens); details: at 1 µM
[18] = biological target: T7, cAMP-dependent protein kinase catalytic subunit PRKX (Homo sapiens) (UniProt P51817); details: at 0.1 µM
T7 sequence (whole entry): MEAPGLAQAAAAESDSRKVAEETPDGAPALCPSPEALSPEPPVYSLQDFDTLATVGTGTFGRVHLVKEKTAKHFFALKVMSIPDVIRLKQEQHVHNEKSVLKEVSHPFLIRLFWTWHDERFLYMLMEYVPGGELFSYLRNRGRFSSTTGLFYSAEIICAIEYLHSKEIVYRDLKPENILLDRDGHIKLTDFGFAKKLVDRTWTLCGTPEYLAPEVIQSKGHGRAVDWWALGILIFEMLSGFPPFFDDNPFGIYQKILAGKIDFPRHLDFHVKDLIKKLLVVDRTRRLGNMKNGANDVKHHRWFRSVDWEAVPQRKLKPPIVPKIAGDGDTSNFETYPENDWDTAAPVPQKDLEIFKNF

[19] = biological target: T7, cAMP-dependent protein kinase catalytic subunit PRKX (Homo sapiens); details: at 1 µM
[20] = biological target: Rho-associated protein kinase 1 (Homo sapiens) (UniProt Q13464); details: at 0.1 µM;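 further: values are mean percent inhibition of ROCK1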
Sequence of Rho-associated protein kinase 1 (Homo sapiens) (Q13464 2-1354 limits assumed): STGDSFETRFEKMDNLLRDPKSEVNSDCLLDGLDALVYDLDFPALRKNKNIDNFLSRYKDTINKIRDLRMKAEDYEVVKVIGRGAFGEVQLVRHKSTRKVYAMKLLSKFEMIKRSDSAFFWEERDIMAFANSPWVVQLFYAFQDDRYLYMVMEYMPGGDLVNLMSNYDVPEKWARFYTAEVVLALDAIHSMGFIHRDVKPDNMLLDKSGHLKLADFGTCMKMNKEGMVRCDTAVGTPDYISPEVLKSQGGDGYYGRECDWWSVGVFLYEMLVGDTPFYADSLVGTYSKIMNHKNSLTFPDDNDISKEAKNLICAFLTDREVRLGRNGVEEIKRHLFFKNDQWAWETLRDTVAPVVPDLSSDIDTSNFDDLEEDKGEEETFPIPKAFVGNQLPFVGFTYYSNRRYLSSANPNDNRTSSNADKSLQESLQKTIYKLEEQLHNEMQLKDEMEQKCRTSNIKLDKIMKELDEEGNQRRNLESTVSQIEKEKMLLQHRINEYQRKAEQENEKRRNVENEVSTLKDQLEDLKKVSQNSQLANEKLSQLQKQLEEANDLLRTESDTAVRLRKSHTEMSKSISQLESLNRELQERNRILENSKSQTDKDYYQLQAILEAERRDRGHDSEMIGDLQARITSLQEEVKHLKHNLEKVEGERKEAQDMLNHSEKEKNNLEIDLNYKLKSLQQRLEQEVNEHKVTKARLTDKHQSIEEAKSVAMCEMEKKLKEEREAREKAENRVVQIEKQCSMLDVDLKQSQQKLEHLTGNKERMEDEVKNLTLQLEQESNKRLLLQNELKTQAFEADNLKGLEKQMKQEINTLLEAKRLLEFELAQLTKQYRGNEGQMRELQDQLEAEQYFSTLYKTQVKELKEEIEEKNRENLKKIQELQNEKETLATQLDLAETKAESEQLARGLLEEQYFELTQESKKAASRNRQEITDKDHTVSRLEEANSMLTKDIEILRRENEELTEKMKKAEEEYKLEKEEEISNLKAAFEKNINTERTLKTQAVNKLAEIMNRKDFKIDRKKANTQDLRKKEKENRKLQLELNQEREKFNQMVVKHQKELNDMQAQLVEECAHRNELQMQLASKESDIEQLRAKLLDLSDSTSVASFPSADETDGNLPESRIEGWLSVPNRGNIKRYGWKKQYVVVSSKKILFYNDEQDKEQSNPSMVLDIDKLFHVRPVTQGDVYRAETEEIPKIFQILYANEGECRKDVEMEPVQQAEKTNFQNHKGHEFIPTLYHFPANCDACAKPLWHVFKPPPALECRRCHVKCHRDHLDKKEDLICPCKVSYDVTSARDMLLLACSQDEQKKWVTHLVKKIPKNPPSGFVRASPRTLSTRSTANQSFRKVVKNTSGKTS

SMILES | inhibition [1] [%] | inhibition [2] [%] | inhibition [3] [%] | inhibition [4] [%] | inhibition [5] [%] | inhibition [6] [%] | inhibition [7] [%] | inhibition [8] [%] | inhibition [9] [%] | inhibition [10] [%] | inhibition [11] [%] | inhibition [12] [%] | inhibition [13] [%] | inhibition [14] [%] | inhibition [15] [%] | inhibition [16] [%] | inhibition [17] [%] | inhibition [18] [%] | inhibition [19] [%] | inhibition [20] [%]
O=C(Nc1n[nH]c2nc(-c3ccc(O)cc3)c(Br)cc12)C1CC1 | 48.1 | 5.33 | 19.2 | 7.68 | 33.2 | 19 | 57.6 | 4.47 | 7.7 | 6.19 | 5.92 | 5.64 | 6.49 | 3.5 | 6.22 | 5.14 | 27.8 | 3.04 | 4.28 | 0.72
O=C(Nc1ccc(Oc2ccc3[nH]c(NC(=O)c4ccccc4)nc3c2)cc1)Nc1cc(C(F)(F)F)ccc1F | 3.66 | 1.82 | 0.93 | 1.79 | 2.18 | 1.51 | 4.95 | 2.05 | 3.41 | 3.12 | 4.25 | 3.06 | 3.63 | 2.01 | 3.65 | 1.4 | 2.23 | 1.55 | 1.09 | 0.24
NC(=O)c1ccc(Oc2nccc(-c3c(-c4ccc(F)cc4)ncn3C3CCNCC3)n2)cc1 | 2.68 | 2.53 | 1.91 | 3.83 | 3.82 | 1.9 | 5.22 | 4.57 | 6.71 | 4.04 | 3.14 | 4.58 | 5.2 | 4.67 | 6.78 | 5.65 | 6.43 | 3.5 | 3.99 | 2.81
